Measurements from PubChem BioAssay (Tox21).
Records with an inconclusive call do not appear. The source made the active and inactive calls. Unless noted, calls come from the whole dose curve; as a rule, active = well fitted curve in the direction sought with a large enough effect in the repeat runs; inconclusive = weak or mixed curves; inactive = no such curve, though single readings can be large; an effect the other way counts as inactive or inconclusive.

How the values were obtained:
[1] = qHTS assay for small molecules that induce genotoxicity in human embryonic kidney cells expressing luciferase-tagged ATAD5 (AID 651632); note: nearly all actives have a fitted effect of over 15% in size
Summary of the method: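 Concentration-response screen for ATAD5 upregulation in HEK293T luciferase reporter cells; 16 hr treatment at 37C, then luminescence after 30 min with Amplite at room temperature.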

[2] = qHTS assay for small molecules that induce genotoxicity in human embryonic kidney cells expressing luciferase-tagged ATAD5 - cell viability (AID 651634; calls by dose curve; note: nearly all actives have a fitted effect of over 25% in size)
Summary of the method: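 15.5 hr compound or vehicle exposure of HEK293T cells expressing luciferase-tagged ATAD5 at 37C; live-cell protease activity is read by fluorescence after 30 min of CellTiter-Fluor.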

[3] = qHTS assay for small molecule disruptors of the mitochondrial membrane potential - cell viability (AID 720634; calls by dose curve;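 note: human HepG2 liver cancer cells; series mostly up to about 83 µM; nearly all actives have a fitted effect of over 20% in size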)
Summary of the method: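 In this qHTS format, HepG2 cells plated overnight were pinned with compound, incubated 1 hr, and assayed for ATP luminescence with CellTiter-Glo after m-MPI dye addition.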

[4] = qHTS assay to test for compound auto fluorescence at 590 nm (red) in HepG2 cells (AID 720674)
Summary of the method: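 1 hr compound incubation on HepG2 cells, 37 C, 5% CO2; plate read ex 540 nm / em 590 nm; intensities reported as Rose Bengal sodium equivalents.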

[5] = qHTS assay to test for compound auto fluorescence at 535 nm (green) in HepG2 cells (AID 720675)
[6] = qHTS assay to test for compound auto fluorescence at 460 nm (blue) in HEK293 cells (AID 720678)
Summary of the method: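 HEK293, 2,000 cells/well, 10% dialyzed FBS; attach 4-5 hr 37C; pin compound or DMSO; o/n 37C/5% CO2; fluorescence 405/460 nm; triamterene-equivalent units.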

[7] = qHTS assay to test for compound auto fluorescence at 590 nm (red) in HEK293 cells (AID 720679)
Summary of the method: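 Intensity at 540nm excitation and 590nm emission is reported as Rose Bengal sodium-equivalent autofluorescence. Measurements followed overnight exposure (37C, 5% CO2) of HEK293 cells, 2,000 per well, to 23 nL compound.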

[8] = qHTS assay to test for compound auto fluorescence at 535 nm (green) in HEK293 cells (AID 720680)
[9] = qHTS assay to test for compound auto fluorescence at 460 nm (blue) in HEK293 cell free culture (AID 720681)
Summary of the method: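 Blue fluorescence (Ex 405/Em 460 nm, triamterene-equivalent) was read immediately after pin transfer of compound or DMSO into medium (DMEM, 10% FBS) without cells.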

[10] = qHTS assay to test for compound auto fluorescence at 535 nm (green) in HEK293 cell free culture (AID 720682)
Summary of the method: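 Compounds were pin-transferred into cell-free DMEM with 10% FBS, and green fluorescence was read at excitation 485 nm and emission 535 nm. Intensities were expressed as fluorescein-equivalent values.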

[11] = qHTS assay to test for compound auto fluorescence at 590 nm (red) in HEK293 cell free culture (AID 720683)
Summary of the method: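 Red-channel autofluorescence of compounds in culture medium (DMEM, 10% FBS), no cells, measured at 540/590 nm. Rose Bengal sodium is the reference fluorophore for equivalence.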

[12] = qHTS assay to test for compound auto fluorescence at 590 nm (red) in HepG2 cell free culture (AID 720684)
Summary of the method: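 No cells present: MEM + 10% FBS only. Compound pinned in, red label read (540/590 nm). Activity = fluorescence equivalent to Rose Bengal sodium.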

[13] = qHTS assay to test for compound auto fluorescence at 535 nm (green) in HepG2 cell free culture (AID 720686)
[14] = qHTS assay to test for compound auto fluorescence at 460 nm (blue) in HepG2 cells (AID 720687)
Summary of the method: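 Blue-channel autofluorescence (Ex/Em 405/460 nm, triamterene-equivalent) was measured after 1 hr compound exposure at 37 C, 5% CO2. Cells were HepG2, plated overnight at 37 C in MEM plus 10% FBS.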

[15] = qHTS assay for small molecule agonists of the p53 signaling pathway - cell viability (AID 651633; calls by dose curve;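 note: p53RE-bla HCT reporter cells with a stable beta-lactamase p53 reporter; series mostly up to about 83 µM; nearly all actives have a fitted effect of over 30% in size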)
Summary of the method: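 Viability counter-read: CellTiter-Glo luminescence (30 min, room temperature) in the same p53RE-bla plates. These plates had been exposed to compounds for 16 h at 37 C.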

[16] = target: Glucocorticoid receptor (Homo sapiens) (UniProt P04150); experiment: qHTS assay to identify small molecule agonists of the glucocorticoid receptor (GR) signaling pathway (AID 720691; active = well fitted activation curve with a large enough effect in the signal ratio in the repeat runs, not every such curve was filed as active; the % refers to the signal ratio)
Sequence of Glucocorticoid receptor (Homo sapiens) (P04150 whole entry, looked up): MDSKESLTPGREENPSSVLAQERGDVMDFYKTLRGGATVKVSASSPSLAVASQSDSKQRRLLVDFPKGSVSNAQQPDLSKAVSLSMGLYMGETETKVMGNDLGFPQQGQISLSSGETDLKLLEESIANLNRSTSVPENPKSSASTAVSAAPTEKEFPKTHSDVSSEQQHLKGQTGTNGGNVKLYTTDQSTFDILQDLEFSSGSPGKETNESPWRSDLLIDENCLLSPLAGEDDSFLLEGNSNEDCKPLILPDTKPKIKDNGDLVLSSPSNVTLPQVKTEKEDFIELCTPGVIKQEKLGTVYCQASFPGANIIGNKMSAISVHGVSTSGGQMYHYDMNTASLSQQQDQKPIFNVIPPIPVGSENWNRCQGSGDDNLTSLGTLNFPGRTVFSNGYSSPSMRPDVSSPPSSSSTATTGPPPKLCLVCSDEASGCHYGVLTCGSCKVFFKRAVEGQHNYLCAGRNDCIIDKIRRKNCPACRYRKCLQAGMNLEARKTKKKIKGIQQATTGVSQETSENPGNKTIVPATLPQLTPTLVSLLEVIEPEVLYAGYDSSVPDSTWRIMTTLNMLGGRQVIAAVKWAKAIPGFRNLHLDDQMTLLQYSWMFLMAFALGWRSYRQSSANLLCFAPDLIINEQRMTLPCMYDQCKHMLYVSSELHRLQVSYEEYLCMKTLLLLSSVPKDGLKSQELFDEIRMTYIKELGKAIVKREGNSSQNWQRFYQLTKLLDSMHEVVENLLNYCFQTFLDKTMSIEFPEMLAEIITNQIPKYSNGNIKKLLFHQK
Summary of the method: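 Measures GR pathway activation through a GRE-beta-lactamase reporter stably integrated in HeLa cells, with 18 h compound treatment at 37 C and fluorescence detection using a FRET substrate.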

[17] = qHTS assay to test for compound auto fluorescence at 460 nm (blue) in HepG2 cell free culture (AID 720685)
Summary of the method: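 Cell-free plates of MEM plus 10% FBS received 23 nL compound or DMSO vehicle; blue-channel (405/460 nm) intensity scored against triamterene as reference fluorophore.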

[18] = target: Glucocorticoid receptor (Homo sapiens) (UniProt P04150); experiment: qHTS assay to identify small molecule antagonists of the glucocorticoid receptor (GR) signaling pathway (AID 720692; active = well fitted inhibition curve with a large enough effect in the signal ratio in the repeat runs, not every such curve was filed as active; the % refers to the signal ratio)
Summary of the method: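 Tox21 10K library screened in concentration-response for blockade of dexamethasone (5 nM final)-induced GRE-bla reporter activity in HeLa cells; 18 h treatment, fluorescence read.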
% is set by controls: 0 for no effect and ±100 for the full control effect.

Cn1c(=O)c2c(ncn2CC2OCCO2)n(C)c1=O
inactive: outcome [1] | Potency [2] | outcome [3] | outcome [4] | outcome [5] | outcome [6] | outcome [7] | outcome [8] | outcome [9] | outcome [10] | outcome [11] | outcome [12] | outcome [13] | outcome [14]

c1ccc(CNc2ncnc3nc[nH]c23)cc1
inactive: outcome [15] | outcome [3] | outcome [4] | outcome [5] | outcome [6] | outcome [7] | outcome [8] | outcome [9] | outcome [10] | outcome [11] | outcome [12] | outcome [14] | Potency [16]

O=CO
inactive: activity change, negative = cytotoxicity [15] 17.2% [at 8.08 µM] | activity change, negative = cytotoxicity [3] 10.1% [at 8.08 µM] | fluorescence, relative to Rose Bengal [4] 0.134% [at 9.17 µM] | fluorescence, % of fluorescein control [5] -0.0157% [at 9.17 µM] | fluorescence, % of triamterene [6] 0.001% [at 9.17 µM] | fluorescence, % of fluorescent control [7] 0.473% [at 9.17 µM] | fluorescence, % of fluorescein [8] -0.109% [at 9.17 µM] | fluorescence, % of fluorescent control [9] -0.189% [at 9.17 µM] | activity change [10] -0.0948% [at 9.17 µM] | fluorescence, % of fluorescent control [11] -0.0633% [at 9.17 µM] | fluorescence, % of Rose Bengal [12] 0.0285% [at 9.17 µM] | fluorescence, % of fluorescent control [17] -0.136% [at 9.17 µM] | fluorescence, % of fluorescent control [14] 0.0876% [at 9.17 µM]

Nc1cc(Cl)cc(S(=O)(=O)O)c1O
inactive: outcome [1] | Potency [2] | outcome [3] | outcome [4] | outcome [5] | outcome [6] | outcome [7] | outcome [8] | outcome [9] | outcome [10] | outcome [11] | outcome [12] | outcome [17] | outcome [14]

CO/N=C(/C(=O)N[C@@H]1C(=O)N2C(C(=O)O)=C(Cn3nnc(C)n3)CS[C@H]12)c1csc(N)n1
inactive: Potency [2] | outcome [3] | outcome [4] | outcome [5] | outcome [8] | outcome [9] | outcome [10] | outcome [11] | outcome [12] | outcome [13] | outcome [14] | Potency [16] | outcome [18]

CN[C@@H]1[C@@H](O)[C@@H](O[C@@H]2[C@H](O)[C@H](O[C@H]3OC(CN)=CC[C@H]3N)[C@@H](N)C[C@H]2N)OCC1(C)O (stereo partly specified)
inactive: outcome [1] | outcome [3] | outcome [4] | outcome [6] | outcome [8] | outcome [9] | outcome [10] | outcome [11] | outcome [12] | outcome [17] | outcome [13] | outcome [14] | Potency [16] | outcome [18]

Cc1cccc(NC(=S)N(C)C)c1
inactive: Potency [2] | outcome [3] | outcome [4] | outcome [5] | outcome [6] | outcome [7] | outcome [8] | outcome [9] | outcome [10] | outcome [11] | outcome [12] | outcome [17] | outcome [13] | outcome [14] | Potency [16] | outcome [18]

C[C@@H]1C[C@H]2[C@@H]3C[C@H](F)C4=CC(=O)C=C[C@]4(C)[C@@]3(F)[C@@H](O)C[C@]2(C)[C@@]1(O)C(=O)CO
inactive: outcome [15] | Potency [2] | outcome [3] | fluorescence, relative to Rose Bengal [4] -0.458% [at 18.6 µM] | fluorescence, % of fluorescein control [5] 0.0352% [at 18.6 µM] | fluorescence, % of triamterene [6] -0.0057% [at 18.6 µM] | fluorescence, % of fluorescent control [7] -0.084% [at 18.6 µM] | fluorescence, % of fluorescein [8] 0.12% [at 18.6 µM] | fluorescence, % of fluorescent control [9] -0.0209% [at 18.6 µM] | activity change [10] 0.0847% [at 18.6 µM] | fluorescence, % of fluorescent control [11] -0.0134% [at 18.6 µM] | fluorescence, % of Rose Bengal [12] 0.414% [at 18.6 µM] | fluorescence, % of fluorescein control [13] 0.0581% [at 18.6 µM] | fluorescence, % of fluorescent control [14] -0.0249% [at 18.6 µM]

Cc1ncc([N+](=O)[O-])n1CC(O)CCl (stereo unspecified)
inactive: outcome [15] | Potency [2] | outcome [3] | fluorescence, relative to Rose Bengal [4] -0.0192% [at 18.6 µM] | fluorescence, % of fluorescein control [5] -0.155% [at 18.6 µM] | fluorescence, % of triamterene [6] -0.195% [at 18.6 µM] | fluorescence, % of fluorescent control [7] -0.364% [at 18.6 µM] | fluorescence, % of fluorescein [8] -0.0185% [at 18.6 µM] | fluorescence, % of fluorescent control [9] -0.008% [at 18.6 µM] | activity change [10] 0.017% [at 18.6 µM] | fluorescence, % of fluorescent control [11] -0.0564% [at 18.6 µM] | fluorescence, % of Rose Bengal [12] 0.0054% [at 18.6 µM] | fluorescence, % of fluorescein control [13] -0.0146% [at 18.6 µM] | fluorescence, % of fluorescent control [14] -0.0428% [at 18.6 µM] | Potency [16] | outcome [18]

CC(C)COC(=O)CCCCC(=O)OCC(C)C
inactive: outcome [1] | outcome [15] | outcome [3] | outcome [4] | outcome [6] | outcome [7] | outcome [8] | outcome [9] | outcome [10] | outcome [11] | outcome [12] | outcome [17] | outcome [13] | outcome [14]

O=S(=O)(O)CCO
inactive: outcome [15] | Potency [2] | outcome [4] | outcome [5] | outcome [8] | outcome [9] | outcome [10] | outcome [11] | outcome [12] | outcome [17] | outcome [13] | outcome [14] | Potency [16] | outcome [18]

NC(Cc1c[nH]c2ccccc12)C(=O)O (stereo unspecified)
inactive: outcome [15] | outcome [3] | outcome [4] | outcome [6] | outcome [7] | outcome [9] | outcome [10] | outcome [11] | outcome [12] | outcome [13] | outcome [14] | Potency [16] | outcome [18]

Cc1oc(=O)oc1CN1CCN(c2cc3c(cc2F)c(=O)c(C(=O)O)c2n3C(C)S2)CC1 (stereo unspecified)
inactive: outcome [1] | outcome [15] | outcome [3] | outcome [4] | outcome [6] | outcome [8] | outcome [9] | outcome [10] | outcome [11] | outcome [12] | outcome [17] | outcome [13] | outcome [14]

O=C(O)c1c(Cl)ccc(Cl)c1Cl
inactive: outcome [1] | Potency [2] | outcome [4] | outcome [5] | outcome [6] | outcome [7] | outcome [8] | outcome [9] | outcome [10] | outcome [11] | outcome [12] | outcome [13] | outcome [14] | Potency [16] | outcome [18]
